# Experimental data reported in PubChem BioAssay (EPA / NIEHS).
# Active and inactive are the calls of the source. Rule for the calls: active = hit-call score of the fitted dose curve at least 0.9, where 1 is the maximum; inactive = score below 0.9.
# Read-out: Nuclear factor NF-kappa-B p105 subunit (Homo sapiens) (UniProt P19838)
# Assay: LTEA_HepaRG_NFKB1: Life Technologies and Expression Analysis (LTEA) Assay for Nuclear Factor Kappa B Subunit 1 (NFKB1) using HepaRG (AID 2283521);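 for outcome: TaqMan qRT-PCR transcript normalised to ACTB GAPDH and POLR2A housekeeping genes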
# Settings: mRNA level, 48 h; actives raise or lower the signal
# Procedure: LTEA_HepaRG is a cell based, multiplexed-readout assay that uses HepaRG, a human liver cell line, with measurements taken at 48 hours after chemical dosing on a 96-well plate.LTEA_HepaRG_NFKB1 is one of 102 assay component(s) measured in the LTEA HepaRG cell culture assay. It is a marker of Cell proliferation, survival, death.Data from the assay component LTEA_HepaRG_NFKB1 was analyzed into 1 endpoint. This assay endpoint, LTEA_HepaRG_NFKB1, was analyzed with bidirectional fitting relative to DMSO as the negative control and baseline of activity. Using a type of inducible reporter, measures of mRNA induction for gain or loss-of-signal activity can be used to understand regulation of transcription factor activity. To generalize the intended target to other relatable targets, this assay endpoint is annotated to the dna binding intended target family, where the subfamily is NF-kappa B.
# A total of 1060 chemcials from the ToxCast library were tested in eight-point concentration-response experiments. Cell culture and cytotoxicity assays were conducted at Thermo Fisher Scientific's Custom Services facility (Madison, WI). A single lot of human HepaRG cells (Thermo Fisher Scientific, Frederick, MD) was used for the cell culture experiments. 96-well format collagen type I coated plates of human HepaRG cells were prepared using established methods. Briefly, cryopreserved HepaRG cells were thawed, plated at a density of approximately 100,000 cells/well in HepaRG Thaw, Plate, and General Purpose media (HPRG770, Thermo Fisher Scientific), and incubated for 48 hours. 0.5% DMSO was selected as vehicle control to balance the requisite need of DMSO in HepaRG cultures to maintain differentiation (for example, baseline metabolism, proportions of hepatocytes vs. cholangiocytes), while enabling further hepatic receptor pathway activation (for example, PXR and CAR) in response to chemical exposure. 48 hours after plating, the culture medium was replaced with HepaRG Serum-Free Incudtion Media. Cells were exposed to each test chemical in duplicate and maintained in CO2 incubators for another 48 hours. Chemical plates were thawed to room temperature and 200x concentrations of treatment groups were prepared. 8-point conentration-reponse curves were made with the highest exposure at 100 uM, followed by half-log dilutions, all in 0.5% DMSO. Each test plate contained variouse controls, induction positive controls (1mM phenobarbital), cytotoxicity positive controls ([…] aflatoxin B1), vehicle controls (0.5% DMSO), and total lysis controls (0.5% DMSO). Cell morphology images were taken using an Essen IncuCyte FLR automated microscope, with six 96-well plates imaged in about 24 minutes. Images were captured and exported and JPEG files. Spent culture media was transfered to black-well plates for the LDH assay, and remaining media was sorted at -80 C for later use. Cells were treated with RLT buffer and frozen until shipped for gene expression analysis. Total RNA was isolated from the cell suspension in 75 uL of Buffer RLT (Qiagen, Germantown, MD 20874) by Quintiles/Expression Analysis (Durham, NC) using a custom isolation procedure. Total RNA from each plate well was transferred to a preamplification plate. Fluidigm's 96.96 Dynamic ArrayTM (Fluidigm, Amsterdam, the Netherlands) technology was used for gene expression analyses by quantitative reverse transcription polymerase chain reaction (qRT-PCR, performed by Quintiles/Expression Analysis, Durham, NC)89. Standard TaqManTM Assays (Applied Biosystems/ThermoFisher Scientific, Foster City, CA) were used to assess the expression of 93 genes selected based on their selectivity and sensitivity to important hepatic receptors known to be modulated by environmental chemicals; importance in human hepatocyte functionality; and hepatotoxicity. […]
# Nuclear factor NF-kappa-B p105 subunit (Homo sapiens), sequence (P19838 whole entry, looked up): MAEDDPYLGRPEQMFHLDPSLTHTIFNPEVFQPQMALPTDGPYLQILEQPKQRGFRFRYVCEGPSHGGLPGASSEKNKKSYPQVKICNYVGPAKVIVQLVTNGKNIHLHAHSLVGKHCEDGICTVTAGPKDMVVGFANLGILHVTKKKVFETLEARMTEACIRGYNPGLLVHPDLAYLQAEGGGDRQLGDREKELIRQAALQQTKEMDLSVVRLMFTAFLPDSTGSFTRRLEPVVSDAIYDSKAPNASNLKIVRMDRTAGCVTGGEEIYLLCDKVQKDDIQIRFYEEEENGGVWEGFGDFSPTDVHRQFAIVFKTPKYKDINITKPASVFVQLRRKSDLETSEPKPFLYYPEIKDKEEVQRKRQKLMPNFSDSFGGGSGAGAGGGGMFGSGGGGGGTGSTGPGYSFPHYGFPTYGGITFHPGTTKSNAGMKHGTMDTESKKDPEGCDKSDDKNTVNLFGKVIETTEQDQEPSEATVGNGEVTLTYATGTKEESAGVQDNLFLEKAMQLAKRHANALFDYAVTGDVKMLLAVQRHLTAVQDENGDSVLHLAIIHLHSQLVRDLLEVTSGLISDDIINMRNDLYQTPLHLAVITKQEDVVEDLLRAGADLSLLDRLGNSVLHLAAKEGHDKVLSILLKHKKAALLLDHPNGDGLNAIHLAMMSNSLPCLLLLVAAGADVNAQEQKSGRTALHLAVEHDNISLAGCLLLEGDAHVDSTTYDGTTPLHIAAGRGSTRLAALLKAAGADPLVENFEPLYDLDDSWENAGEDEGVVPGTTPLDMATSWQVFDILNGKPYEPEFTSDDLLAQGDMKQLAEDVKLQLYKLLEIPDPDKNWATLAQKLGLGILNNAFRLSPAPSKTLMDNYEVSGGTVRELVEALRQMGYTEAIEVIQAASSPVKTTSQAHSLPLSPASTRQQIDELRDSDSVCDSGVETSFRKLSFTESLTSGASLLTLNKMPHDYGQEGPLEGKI
SMILES,outcome,AC50
Cc1ccccc1O,inactive,
CC#Cc1cc(C)nc(Nc2ccccc2)n1,inactive,
c1cc2ccc3cccc4ccc(c1)c2c34,inactive,
Cc1ccc(O)c(C)c1,inactive,
CCOC(=O)C(O)(c1ccc(Cl)cc1)c1ccc(Cl)cc1,inactive,
COS(=O)(=O)OC,inactive,
ClC(Cl)=C(c1ccc(Cl)cc1)c1ccc(Cl)cc1,inactive,
c1ccc(-c2ccccc2)cc1,inactive,
Cc1cccc([N+](=O)[O-])c1,inactive,
O=S(=O)(O)C(F)(F)C(F)(F)C(F)(F)C(F)(F)C(F)(F)C(F)(F)F,inactive,
CCSC(=O)N(CC)C1CCCCC1,inactive,
CCCCCCCCOC(=O)c1ccccc1C(=O)OCCCCCCCC,inactive,
CC(c1ccc(O)cc1)(c1ccc(O)cc1)c1ccc(O)cc1,inactive,
CN(C)CCO,inactive,
Cc1ccccc1[N+](=O)[O-],inactive,
CCC(C)(c1ccc(O)cc1)c1ccc(O)cc1,inactive,
CCC(C)c1cc([N+](=O)[O-])cc([N+](=O)[O-])c1O (stereo not given),inactive,
O=C(N[C@H]1CN2CCC1CC2)c1cc2ccoc2cn1,inactive,
Cc1cccc(C)c1N,inactive,
Clc1ccc(C(c2ccccc2Cl)C(Cl)(Cl)Cl)cc1 (stereo not given),inactive,

SMILES,outcome,AC50
CO/C=C(/C(=O)OC)c1ccccc1COc1cccc(C(F)(F)F)n1,inactive,
CCC(=O)O[C@H]1CC[C@H]2[C@@H]3CCC4=CC(=O)CC[C@]4(C)[C@H]3CC[C@]12C,inactive,
C1CC2OC2CC1C1CO1 (stereo not given),inactive,
O=S(=O)(O)C(F)(F)C(F)(F)C(F)(F)C(F)(F)F,inactive,
CCCN(CCC)N=O,inactive,
CC(C)(c1ccccc1)c1ccc(O)cc1,inactive,
CC(C)C(=O)OCC(C)(C)C(OC(=O)C(C)C)C(C)C (stereo not given),inactive,
CCCCCCOC(=O)c1ccccc1C(=O)OCCCCCC,inactive,
Clc1ccc(Cl)cc1,inactive,
Cc1ccccc1CO[C@@H]1C[C@@]2(C(C)C)CC[C@]1(C)O2,inactive,
ClC1=C(Cl)[C@]2(Cl)[C@@H]3[C@H]4C[C@H]([C@@H]5O[C@H]45)[C@@H]3[C@@]1(Cl)C2(Cl)Cl,inactive,
Cc1cc(O)ccc1Cl,inactive,
CCNc1nc(NC(C)C)nc(SC)n1,inactive,
O=C(NC(=O)c1c(F)cccc1F)Nc1cc(Cl)c(OC(F)(F)C(F)F)c(Cl)c1,inactive,
ClC1=C(Cl)[C@]2(Cl)[C@@H]3[C@@H]4C[C@@H]([C@H]5O[C@@H]45)[C@@H]3[C@@]1(Cl)C2(Cl)Cl,inactive,
ClC1=C(Cl)[C@]2(Cl)[C@@H]3[C@@H](Cl)[C@H]4O[C@H]4[C@@H]3C1(Cl)C2(Cl)Cl,inactive,
NS(=O)(=O)C(F)(F)C(F)(F)C(F)(F)C(F)(F)C(F)(F)C(F)(F)C(F)(F)C(F)(F)F,,2400 nM (active)
O=C(O)C(F)(F)C(F)(F)C(F)(F)C(F)(F)C(F)(F)C(F)(F)C(F)(F)C(F)(F)C(F)(F)F,inactive,
Nn1cnnc1,inactive,
C=CC(N)=O,inactive,
